This note sets out measurements from PubChem BioAssay (NCI).

Compounds without any hit were thinned out: in the full panel of roughly 83,000, 20% have a hit.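 Results are percent growth after 48 hours of single-concentration exposure. 100 means growth as in untreated cells, lower positive values show inhibition; negative values down to -100 show cell death.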 A number with no mark means an inactive call. Calls of active or inactive are those of the source. The calls were made as follows: active = growth percent below 10; inactive = the rest.

This experiment deals with DU-145 prostate. As to the kind of experiment: NCI-60 one-dose screen, 48 h (100 = growth as untreated, 0 = no growth, -100 = all killed). As to conditions: 10 µM unless noted.
On to `CCOc1ccc(C(C)=O)cc1NC(=O)c1cccc(-c2nnn(CC)n2)c1`, for which the growth was 16.7%.
Regarding `O=[N+]([O-])c1ccccc1/C=N\NC(=S)N/N=C/c1ccccc1[N+](=O)[O-]`, the growth is 62.1%.
For `O=[N+]([O-])c1ccc2c(c1)Cc1cc(F)ccc1-2`, the growth was 114%.
The value for `CC(=O)OC[C@H]1O[C@H](OC(C)=O)[C@H](NC(=O)/C=C/CCl)[C@@H](OC(C)=O)[C@@H]1OC(C)=O` was 93.2%; that for `CCC#CC[C@H](O)C/C=C1/C(=O)C=C[C@@H]1C/C=C\CCCC(=O)OC` was 23%.
In the case of `CC/C=C\C[C@H](O)C/C=C1/C(=O)C=C[C@@]1(C)C/C=C\CCCC(=O)OC`, the growth is 112%.
The value for `CC[N+](CC)=c1sc2c(s1)C(c1ccc(Cl)cc1)Oc1ccc(Cl)cc1-2` (centres undefined) was 24.4%.
As to `COc1cccc(-c2nc(SCC(=O)Nc3ccc(C(=O)/C=C/c4ccc(OC)c(OC)c4)cc3)[nH]c(=O)c2C#N)c1`, the growth is 89.4%.
The value for `COc1ccc(CN2c3ccccc3Oc3ccccc32)cc1O` was 36.8%; that for `C=C1C(=O)O[C@H]2[C@H]1CC/C(C=Nc1ccc(C(F)(F)F)cc1N)=C\CC[C@@]1(C)O[C@@H]21` was 17.4%; that for `COc1ccc2c(c1)C(=O)/C(=C/c1cccnc1)CC2` was 97%.
In the case of `Clc1ccc2c(NCCCCNc3nc(N4CCOCC4)nc4ccccc34)ccnc2c1`, the growth was 38.4%.
The value for `COc1ccccc1Nc1nc(-c2cc3cccc(C(F)(F)F)c3oc2=O)cs1` was 7% (active); that for `CCc1c(Nc2ccccc2C)nc(N)[nH]c1=O` was 111%.
